About 22,000 (6.9%) of roughly 320,000 compounds were called active. A call without a number means that no potency is given here. Inconclusive results (about 27%) are left out. The call rests on the fitted dose curve; in most records, active means well fitted inhibition curve with a large enough effect; inconclusive means small, poorly fitted or top-dose-only effect, or another doubt; inactive means no such curve, though single readings can be large or run the other way. This excerpt belongs to a sample that is enriched for actives.
Potency means the concentration at half of the fitted maximal effect.

The experiment is described as follows: Primary qHTS for delayed death inhibitors of the malarial parasite plastid, 96 hour incubation. The conditions noted are these: P. falciparum luciferase reporter growth; series mostly up to 28.7 µM. The method in brief: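 Infected RBCs, 2% Hct / 0.05% parasitemia final; luciferase-reporter P. falciparum; cpd 96 h, 37 C, 5% CO2; luciferase detection reagent; luminescence.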
Background: In qHTS, concentration-response curves come from the screen itself.
Take `CCOc1ccc(C(CCc2ccccc2)NC(=O)c2ccc(OC)c(OC)c2)cc1OCC` (configuration not stated): the Potency is 0.233 µM (active).
Next, `O=C(NCCSc1ncc(-c2ccccc2)[nH]1)c1ccco1`: “inactive”; `Cc1cc(=O)oc2cc(OC(C)C(=O)NCCc3ccc(S(N)(=O)=O)cc3)ccc12` (configuration not stated): “inactive”.
For the compound `COc1ccc(/C=C(\C#N)C(=O)OCC(=O)N(C)C2CCS(=O)(=O)C2)cc1` (configuration not stated), the Potency result is “inactive”.
Next, `COc1ccc(NC(=S)N2CCC(NC(=O)c3cccc(F)c3)CC2)cc1`: “inactive”.
As for `O=C(N/N=C/C=C/c1ccccc1)C1CC1(c1ccccc1)c1ccccc1` (configuration not stated), the Potency was 10.4 µM (active).
Consider `CC(C)C(=O)Nc1oc(-c2ccccc2)cc1C#N`, for which the Potency was 2.08 µM (active).
For `COc1ccc(-c2noc(C(C)NS(=O)(=O)c3ccc(NC(C)=O)cc3)n2)cc1` (configuration not stated), the Potency result is “inactive”.
In the case of `O=C(CSc1cccc[n+]1[O-])c1ccc(-c2ccccc2)cc1` it was 8.28 µM (active).
As for `CCCCCCCCCCCCN1C(=O)CSC1c1cccnc1` (configuration not stated), the Potency is 1.65 µM (active).
Next, `COc1ccccc1CN1CC(C(=O)NCCc2cn[nH]c2)CCC1=O` (configuration not stated): “inactive”.
In the case of `O=C1CCCN1C(=O)COc1ccc([N+](=O)[O-])cc1` it was “inactive”; in that of `CC(C)(c1ccccc1)c1ccc(OCCN2CCCC2)cc1`, “inactive”.
In the case of `O=C(c1ccc(Cn2cc([N+](=O)[O-])cn2)o1)N1CCCC1` it was “inactive”; in that of `CCCCn1c(N)c(N(CC(C)C)C(=O)C2CSC3(C)CCC(=O)N23)c(=O)[nH]c1=O` (configuration not stated), “inactive”.
In the case of `CC1CCN(C(=O)c2cc3nc(C4CC4)cc(C(F)(F)F)n3n2)CC1`, the Potency entry was “inactive”.
In the case of `O=C(CCc1ccccc1)NCc1cccnc1`, the Potency entry was “inactive”.
In the case of `CC(C)(C)c1ccc(SCCc2ccncc2)cc1` it was “inactive”; in that of `CC1CCN(C2=NC(=O)/C(=C/c3cn[nH]c3-c3ccccc3)S2)CC1`, 13.1 µM (active).
In the case of `Cc1cc(C(=O)NCCc2ccc(Cl)cc2)c(C)o1` it was “inactive”; in that of `CC(=O)N1c2ccc(S(=O)(=O)N(C)CC(=O)N(C)Cc3ccccc3)cc2CC1C` (configuration not stated), “inactive”; in that of `COc1ccccc1NS(=O)(=O)c1ccc(C)c(C(=O)NCC(c2ccco2)N(C)C)c1` (configuration not stated), “inactive”.
Next, `CC(=O)N1CCC(N(C(=O)Nc2ccc(Cl)cc2)C(C)C)CC1`: “inactive”; `COc1ccc(-c2cc(C(=O)n3cnc4ccccc43)c3ccccc3n2)cc1`: “inactive”.
Consider `Cn1c(SCC(=O)Nc2ccc(N3CCOCC3)cc2)nnc1C(F)(F)F`, for which the Potency entry was “inactive”.
Regarding `CSc1ccc(S(=O)(=O)N2CCC(C(=O)NCc3ccncc3)CC2)cc1`, the Potency is 7.38 µM (active).
As to `CCOc1ccc(S(=O)(=O)N2CCCC(C(=O)N3CCC(C(N)=O)CC3)C2)cc1Cl` (configuration not stated), the Potency entry was “inactive”.
Next, `Cc1c(C(=O)NC(C)C2CC3CCC2C3)cccc1[N+](=O)[O-]` (configuration not stated): “inactive”.
Next, `O=C(NCC(=O)N1CCC2(CC1)NCCc1[nH]cnc12)c1ccc(Br)cc1`: “inactive”.
Turning to `CCCCC(CCC(=O)Nc1ccc(C(=O)OCC)cc1)C(=O)O` (configuration not stated), the Potency result was “inactive”.
Next, `Cc1ccc(C(=O)NC2CCN(C(=O)Nc3ccc(F)cc3)CC2)cc1`: “inactive”.
In the case of `Cc1cccc(OCC(=O)Nc2ccc(NC(=O)c3ccco3)c(C)c2)c1` it was “inactive”.
In the case of `O=C(c1cc(COc2cccc(C(F)(F)F)c2)on1)N1CCSCC1` it was “inactive”; in that of `O=C(N/N=C/c1ccco1)c1csc2c1CCCC2`, “inactive”.
As for `Cc1cc(S(=O)(=O)c2cc3ccc(O)c(C)c3oc2=O)ccc1F`, the Potency entry was “inactive”.
For `CCOC(=O)C(Cc1ccccc1)NC(=O)CCC(=O)c1ccc(OC)cc1` (configuration not stated), the Potency result was “inactive”.
Consider `NC(=O)CSc1nnc(NC(=O)c2ccc(Br)o2)s1`, for which the Potency entry is “inactive”.
Next, `COc1ccccc1N1CCN(C(=O)CSc2ncnc3c2cnn3-c2ccc(C)c(C)c2)CC1`: “inactive”; `O=C(CCn1c(=S)[nH]c2cc3c(cc2c1=O)OCO3)NCc1ccc(Cl)cc1`: 11.7 µM (active); `O=C(O)C1C2C=CC(C2)C1C(=O)NCc1ccccc1` (configuration not stated): “inactive”.
Next, `CCN(CC(=O)Nc1ccc(S(=O)(=O)N2CCCC2)cc1)CC(=O)Nc1cccc(OC)c1`: “inactive”.
In the case of `COc1ccc(C2CC(c3ccc(Cl)cc3Cl)Nc3nc(N)nn32)cc1OC` (configuration not stated) it was “inactive”.
Regarding `COc1ccc(C2C(C(=O)N3CCN(c4ccc(OC)cc4)CC3)c3ccccc3C(=O)N2C)cc1` (configuration not stated), the Potency entry is “inactive”.
Next, `COc1ccc([N+](=O)[O-])cc1NCC(=O)c1ccc(C)cc1`: “inactive”; `CCS(=O)(=O)C1=NSC2=NC(=O)/C(=C\c3ccc(OS(=O)(=O)c4ccccc4)cc3)C(=N)N21`: “inactive”.
In the case of `O=C(NCCCN1CCCCC1)C1CC(=O)N(CCc2ccccc2)C1` (configuration not stated) it was “inactive”.
Next, `O=C(Cn1c(-c2cncs2)nc2ccccc21)NC1CCCC1`: 9.28 µM (active).
Regarding `COc1ccc(N(CC(=O)NC2CCCCC2)S(=O)(=O)c2c(C)[nH]c(=O)[nH]c2=O)cc1`, the Potency was 5.86 µM (active).
Next, `Cc1cccc(N(C(=O)c2csnn2)C(C(=O)NCc2ccccc2)c2ccncc2)c1` (configuration not stated): “inactive”.
Next, `O=C(CN1CCCCCC1)Nc1c(Cl)cc(Cl)cc1Cl`: “inactive”; `Cc1cccc(N(Cc2ccccc2)C(=O)c2cc(S(=O)(=O)N3CCOCC3)ccc2F)c1`: 11.7 µM (active).
Next, `Cc1ccccc1CN1CCC(C(=O)Nc2ccc(Oc3cccnc3)cc2)CC1`: “inactive”; `Cn1cncc1COC(=O)c1ccc(Cl)cc1`: “inactive”.
As for `Cc1onc(-c2c(F)cccc2Cl)c1C(=O)N(C)CC(=O)Nc1cccc(F)c1`, the Potency entry is “inactive”.
In the case of `Cc1cccc(N(C(=O)Cn2nnc(-c3ccc(C)o3)n2)C(C(=O)NC2CCCC2)c2ccncc2)c1` (configuration not stated) it was “inactive”.
Next, `COc1ccc(NC(=O)CSc2nnc(Cc3ccccc3)c(=O)n2N)cc1`: “inactive”.
Next, `C=CCNc1nc(N)c([N+](=O)[O-])c(NC2CCCCC2)n1`: 10.4 µM (active); `Cc1[nH][nH]c(=O)c1C(c1ccc2c(c1)OCO2)c1c(C)[nH][nH]c1=O`: “inactive”; `COc1ccc(-n2cc(CN(C)Cc3n[nH]c(=O)[nH]3)c(-c3cccc(F)c3)n2)cc1`: “inactive”.
For the compound `COc1ccc(/C=C2\SC(=S)N(CCC(=O)Nc3cccc(C(=O)O)c3)C2=O)cc1OC`, the Potency result is “inactive”.
Turning to `Cc1c(NC(=O)c2c([N+](=O)[O-])cnn2C)c(=O)n(-c2ccccc2)n1C`, the Potency entry is “inactive”.
Turning to `COC(=O)CCC(=O)N1CCCC(CO)(Cc2ccccc2)C1` (configuration not stated), the Potency was 0.37 µM (active).
In the case of `Cc1ccc(NC(=O)COc2ccc(/C=C3/NC(=O)NC3=O)cc2)cc1` it was “inactive”.
Next, `COCCNC(=S)N/N=C/c1c(C)[nH]c2ccccc12`: “inactive”; `CCOC(=O)c1c(NC(=S)Nc2ccccc2)sc2c1CCN(C)C2`: “inactive”; `COc1ccccc1N1CCN(S(=O)(=O)CCNC(=O)c2ccc(OC(C)C)cc2)CC1`: “inactive”.
Next, `COc1ccc(N2C(=O)CN=C2Nc2cccc(C)c2C)cc1OC`: “inactive”.

Source of the values: PubChem BioAssay AID504834 (National Center for Advancing Translational Sciences (NCATS), 2011).
